According to PubChem BioAssay (NCATS):
Inconclusive results are not listed. Entries that show only a call come without a potency. Values without a mark were called inactive. The source made the active and inactive calls. Calls follow the shape of the dose curve; as a rule, active = well fitted curve in the direction sought with a large enough effect; inconclusive = small, poorly fitted or top-dose-only effect, or another doubt; inactive = no such curve, though single readings can be large; an effect the other way counts as inactive or inconclusive. Where a SMILES comes first, the peptide text is derived from it. The star is where a group is joined. Cbz = O=C(OCc1ccccc1)*; CH2Cl = ClC*

Key:
CASKI = assay: Primary qHTS to identify gynecologic anti-cancer compounds using libraries of approved drugs and bioactive compounds (AID 1345084); settings: Gynecologic cancer cell panel viability, ATPlite luminescence, 48 h; series mostly up to 57.5 µM; also: nearly all actives have a fitted effect of over 55% in size
In short: (§1)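 Luminescence from the ATPlite ATP-monitoring reagent indicates viable cell number; lower signal means cytotoxicity. Cells received compound 16 h after seeding and were exposed for 48 h across five concentrations.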

Es-2 = assay: as above; settings: Gynecologic cancer cell panel viability, ATPlite luminescence, 48 h; series mostly up to 57.5 µM
In short: as §1

HeLa = assay: as above; settings: Gynecologic cancer cell panel viability, ATPlite luminescence, 48 h; series mostly up to 57.5 µM
In short: as §1

JEG-3 = assay: as above; settings: Gynecologic cancer cell panel viability, ATPlite luminescence, 48 h; series mostly up to 57.5 µM
In short: as §1

OV90 = assay: as above; settings: Gynecologic cancer cell panel viability, ATPlite luminescence, 48 h; series mostly up to 57.5 µM
In short: as §1

PA-1 = assay: as above; settings: Gynecologic cancer cell panel viability, ATPlite luminescence, 48 h; series mostly up to 57.5 µM
In short: as §1

SKOV3 = assay: as above; settings: Gynecologic cancer cell panel viability, ATPlite luminescence, 48 h; series mostly up to 57.5 µM
In short: as §1

Tov-21-G = assay: as above; settings: Gynecologic cancer cell panel viability, ATPlite luminescence, 48 h; series mostly up to 57.5 µM
In short: as §1

Tov112D = assay: as above; settings: Gynecologic cancer cell panel viability, ATPlite luminescence, 48 h; series mostly up to 57.5 µM
In short: as §1

Hek293T = assay: as above; settings: Gynecologic cancer cell panel viability, ATPlite luminescence, 48 h, control line for the selectivity index; series mostly up to 57.5 µM
In short: as §1

CAOV3 = assay: as above; settings: Gynecologic cancer cell panel viability, ATPlite luminescence, 48 h; series mostly up to 57.5 µM
In short: as §1

[1] = qHTS assay to identify inhibitors of the type 1 interferon - major histocompatibility complex class I in skeletal muscle: Counter screen cell viability and HiBit confirmation (AID 1347412); settings: iHSKM muscle cells + IFN-b, HiBiT or CellTiter-Glo, 24 h; also: nearly all actives have a fitted effect of over 60% in size
In short: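 Luminescence read-out: Nano-Glo HiBiT lytic signal from C-terminally HiBiT-tagged HLA-B in CRISPR-edited human myoblasts, plus CellTiter Glo ATP as viability counter screen. IFN-beta 4.0 ng/ml; 24 hrs treatment at 37 C, 5% CO2.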
Potency is read from the fitted curve at half-maximal effect.

Q: What does the source list for c1cc(NC2CCNCC2)nc(-c2cnc3ccccn23)c1?
A: Potency (CASKI): 10 µM (active); Potency (Es-2): 17.8 µM (active); Potency (HeLa): 8.91 µM (active); Potency (JEG-3): inactive; Potency (OV90): 11.2 µM (active); Potency (PA-1): 20 µM (active); Potency (SKOV3): 8.91 µM (active); Potency (Tov-21-G): 15.8 µM (active); Potency (Tov112D): 20 µM (active)

Q: Which results are given for Cc1ccc(-c2c(C(=O)CCl)n(CCCO)c3ncnc(N)c23)cc1?
A: Potency (CASKI): inactive; Potency (HeLa): inactive; Potency (Hek293T): inactive; Potency (JEG-3): inactive; Potency (OV90): inactive; Potency (PA-1): inactive; Potency (SKOV3): inactive; Potency (Tov-21-G): inactive; Potency (Tov112D): inactive

Q: Which results are given for Fc1ccc(-n2cc(CCCCN3CCC4(CC3)OCc3ccccc34)c3ccccc32)cc1?
A: Potency (CASKI): inactive; Potency (Es-2): inactive; Potency (HeLa): inactive; Potency (Hek293T): inactive; Potency (JEG-3): inactive; Potency (Tov-21-G): inactive

Q: With CCNC(=O)Nc1ccc(-c2nc3c(c(N4CCOCC4C)n2)CCN(C2COC2)C3)cc1 (stereo not given) as the molecule, how does the Potency (CASKI) read?
A: inactive

Q: And the Potency (HeLa)?
A: inactive

Q: And the Potency (Hek293T)?
A: 2.82 µM (active)

Q: What about the Potency (JEG-3) of the same molecule?
A: inactive

Q: What about the Potency (PA-1) of the same molecule?
A: 2.24 µM (active)

Q: For C=C1C(=O)O[C@H]2C[C@@H](C)[C@@H]3CCC(=O)[C@@]3(C)C[C@H]12, which Potency (CASKI) is on record?
A: 7.94 µM (active)

Q: And the Potency (HeLa)?
A: inactive

Q: And the Potency (Hek293T)?
A: 25.1 µM (active)

Q: What about the Potency (JEG-3) of the same molecule?
A: 15.8 µM (active)

Q: What about the Potency (OV90) of the same molecule?
A: 22.4 µM (active)

Q: What about the Potency (Tov112D) of the same molecule?
A: inactive

Q: For C[C@H]1[C@H](/C=C/c2ccc(-c3ccccc3C#N)cn2)[C@@H]2[C@@H](C)OC(=O)[C@@H]2C[C@@H]1C, which Potency (CAOV3) is on record?
A: inactive

Q: What about the Potency (OV90) of the same molecule?
A: inactive

Q: And the Potency (Tov112D)?
A: 20 µM (active)

Q: Which results are given for O=C(NNc1nc2cc(F)ccc2n2cccc12)c1cnccn1?
A: Potency (CASKI): inactive; Potency (Es-2): 7.08 µM (active); Potency (HeLa): inactive; Potency (Hek293T): 3.55 µM (active); Potency (JEG-3): inactive; Potency (OV90): 5.01 µM (active); Potency (PA-1): 3.55 µM (active); Potency (Tov-21-G): 8.91 µM (active); Potency (Tov112D): 6.31 µM (active)

Q: With CN(C)CCN(Cc1ccc(-c2ccc(CNCCc3ccccc3)cc2)cc1)C(=O)CCC1CCCC1 as the molecule, how does the Potency (CAOV3) read?
A: 5.62 µM (active)

Q: What about the Potency (JEG-3) of the same molecule?
A: 25.1 µM (active)

Q: What about the Potency (OV90) of the same molecule?
A: 22.4 µM (active)

Q: And the Potency (SKOV3)?
A: 15.8 µM (active)

Q: For C=C1C(=O)O[C@@H]2/C=C(\CO)CC/C=C(/C=O)C[C@@H](O)[C@@H]12, which Potency (CASKI) is on record?
A: inactive

Q: And the Potency (Es-2)?
A: 31.6 µM (active)

Q: And the Potency (HeLa)?
A: inactive

Q: And the Potency (Hek293T)?
A: 28.2 µM (active)

Q: And the Potency (JEG-3)?
A: inactive

Q: What about the Potency (Tov-21-G) of the same molecule?
A: 14.1 µM (active)

Q: And the Potency (Tov112D)?
A: inactive

Q: For Cc1ccc(C)c(-c2cc(C(F)(F)F)nn2-c2ccc(S(N)(=O)=O)cc2)c1, which Potency (CASKI) is on record?
A: inactive

Q: And the Potency (HeLa)?
A: 31.6 µM (active)

Q: Which Potency (Es-2) does the source give for COc1ccc(C#Cc2ccc(C(=O)N3CCC[C@@H](O)C3)c(F)c2)cc1 here?
A: 12.6 µM (active)

Q: And the Potency (Hek293T)?
A: 14.1 µM (active)

Q: What about the Potency (JEG-3) of the same molecule?
A: inactive

Q: And the Potency (SKOV3)?
A: 8.91 µM (active)

Q: And the Potency (Tov-21-G)?
A: 7.08 µM (active)

Q: And the Potency (Tov112D)?
A: 8.91 µM (active)

Q: Which Potency (CASKI) does the source give for C=C1C(=O)OC2/C=C(\COC(C)=O)CC/C=C(\C=O)CC(OC(=O)C(C)CC)C12 (stereo not given) here?
A: inactive

Q: And the Potency (HeLa)?
A: inactive

Q: What about the Potency (OV90) of the same molecule?
A: inactive

Q: What about the Potency (PA-1) of the same molecule?
A: 11.2 µM (active)

Q: What does the source list for CCCCNc1ncc(C(=O)NCc2ccc(-n3ccnc3)cc2)c(NC2CCC(O)CC2)n1 (stereo not given)?
A: Potency (Es-2): inactive; Potency (Hek293T): inactive; Potency (SKOV3): inactive

Q: Which Potency (Es-2) does the source give for C=C(C)[C@@H]1CC=C(COC(=O)NC(=O)c2ncn3c(=O)n(C)nnc23)CC1 here?
A: 20 µM (active)

Q: What about the Potency (HeLa) of the same molecule?
A: 31.6 µM (active)

Q: What about the Potency (Hek293T) of the same molecule?
A: 25.1 µM (active)

Q: What does the source list for COC(C)(C)CCn1nc(Nc2c(C)cccc2C)c2cnc(Nc3ccc(OCCN4CCCC4)c(F)c3)nc21?
A: Potency (Es-2): 15.8 µM (active); Potency (OV90): 14.1 µM (active); Potency (PA-1): 2.82 µM (active); Potency (SKOV3): 15.8 µM (active); Potency (Tov-21-G): 1.78 µM (active); Potency (Tov112D): inactive; Potency ([1]; HiBiT): 15.7 µM (active)

Q: With Cc1cc(NC(=O)c2cccc(NC(=O)/C=C/CN(C)C)c2)ccc1Nc1nccc(-c2cccnc2)n1 as the molecule, how does the Potency (Es-2) read?
A: inactive

Q: What about the Potency (HeLa) of the same molecule?
A: inactive

Q: What about the Potency (JEG-3) of the same molecule?
A: inactive

Q: What about the Potency (OV90) of the same molecule?
A: inactive

Q: With C=C(C)C(=O)O[C@H]1C[C@@](C)(O)C2(O)CCC(C)(/C=C3/OC(=O)C(COC)=C31)O2 (stereo not given in full) as the molecule, how does the Potency (Es-2) read?
A: 11.2 µM (active)

Q: What about the Potency (HeLa) of the same molecule?
A: inactive

Q: And the Potency (PA-1)?
A: 10 µM (active)

Q: What about the Potency (Tov-21-G) of the same molecule?
A: 10 µM (active)

Q: What does the source list for COC1CC/C=C(\C)C(=O)Nc2cc(O)cc(c2)CC(C)CC(OC)C(O)C(C)/C=C(\C)C1OC(N)=O (stereo not given)?
A: Potency (Es-2): inactive; Potency (HeLa): inactive; Potency (OV90): 8.91 µM (active); Potency (Tov-21-G): 3.98 µM (active)

Q: For O=C(Nc1ccccc1Cl)c1cnc2ccc(C3CCNCC3)cn12, which Potency (HeLa) is on record?
A: inactive

Q: And the Potency (Hek293T)?
A: inactive

Q: And the Potency (OV90)?
A: 7.94 µM (active)

Q: What about the Potency (PA-1) of the same molecule?
A: 0.891 µM (active)

Q: And the Potency (Tov-21-G)?
A: 1.58 µM (active)

Q: What about the Potency (Tov112D) of the same molecule?
A: inactive

Q: Which Potency (HeLa) does the source give for O=c1ccc2ccc(OCCCCN3CCN(c4cccc5sccc45)CC3)cc2[nH]1 here?
A: inactive

Q: And the Potency (JEG-3)?
A: inactive

Q: And the Potency (PA-1)?
A: inactive

Q: What about the Potency (Tov-21-G) of the same molecule?
A: inactive

Q: What about the Potency (Tov112D) of the same molecule?
A: inactive

Q: For CCN(Cc1cc(Nc2nc(C)cn3c(-c4cn[nH]c4)cnc23)sn1)C(C)(C)CO, which Potency (Es-2) is on record?
A: 3.16 µM (active)

Q: What about the Potency (Hek293T) of the same molecule?
A: 3.55 µM (active)

Q: And the Potency (Tov-21-G)?
A: 0.355 µM (active)

Q: Which Potency (CASKI) does the source give for CC1(C)CC[C@]2(C(=O)O)CC[C@]3(C)C(=CCC4[C@@]5(C)C[C@@H](O)[C@H](O)C(CO)(CO)C5CC[C@]43C)C2[C@@H]1O (stereo not given in full) here?
A: inactive

Q: What about the Potency (OV90) of the same molecule?
A: inactive

Q: And the Potency (Tov112D)?
A: 7.94 µM (active)

Q: Which results are given for CC(C)C[C@H](NC(=O)CNC(=O)OCc1ccccc1)C(=O)N[C@@H](Cc1ccccc1)C(=O)CCl (Cbz-Gly-Leu-Phe-CH2Cl)?
A: Potency (CASKI): inactive; Potency (HeLa): inactive; Potency (OV90): inactive

Q: For C=CC(=O)Nc1ccc2ncnc(Nc3cccc(Br)c3)c2c1, which Potency (HeLa) is on record?
A: inactive

Q: And the Potency (Hek293T)?
A: inactive

Q: What about the Potency (OV90) of the same molecule?
A: inactive

Q: And the Potency (Tov-21-G)?
A: 10 µM (active)

Q: And the activity change, negative = inhibition ([1]; Viability, at 45.9 µM (top of the series))?
A: -0.162%
